Measurements from PubChem BioAssay (Tox21).
“And” between values parts separate entries of the source, which are not always exact repeats. Identical values can stand only once. Records with an inconclusive call do not appear. The source made the active and inactive calls. The call rests on the fitted dose curve.

Assay: qHTS assay to identify small molecule antagonists of the sonic hedgehog signaling (Shh) pathway (AID 1259369); further: nearly all actives have a fitted effect of over 45% in size
Settings: NIH/3T3 Gli1-Luc reporter, Shh antagonist, luminescence 24 h; series mostly up to 92.4 µM
Source text: U.S. Tox21 Program National Center for Advancing Translational Sciences [NCATS] NIH Chemical Genomics Center [NCGC] U.S. Environmental Protection Agency [EPA] National Institutes of Environmental Health Sciences [NIEHS] National Toxicology Program [NTP] U.S. Food and Drug Administration [FDA] Tox21 Assay Overview: The sonic hedgehog (Shh) pathway is essential for normal embryonic development. Dysregulation of the Shh pathway can cause severe developmental defects in organs. Therefore chemicals that interfere with the pathway are potential developmental toxicants. A cell line designated 3T3Gli1-Luc (DMB/OARSA/CFSAN/FDA, Laurel, MD), a NIH/3T3 derived clone containing stably integrated Gli1-Luc reporter is used to detect chemical interference of the Shh pathway, by changes in the expression of the firefly Luc gene under the control of the Gli1 transcriptional response element. This cell line was used to screen Tox21 libraries for identifying and prioritizing the potential developmental toxicants that interfere Shh pathway. Conditioned medium-stimulated mode was used to screen for chemicals inhibiting Shh signaling.
Tox21 Assay Protocol Summary: 3T3 Gli1-Luc cells were dispensed at 2,000 per well in 5uL of culture medium into white solid bottom 1536-well plates (Greiner Bio-One, Monroe, NC) using a Multidrop Combi (Thermo Scientific, Waltham, MA) dispenser. The assay plates were incubated at 37 C and 5% CO2 for 4hr, and then 23nL of compounds dissolved in DMSO and positive control were transferred using a Pintool station (Wako, San Diego, CA). The compound transfer was followed by the addition of 1ul conditioned medium or assay buffer using two separate tips of Flying Reagent Dispenser (FRD, Aurora Discovery, San Diego, CA). The assay plates were incubated at 37C and 5% CO2 for 24hr. For luciferase read, 4uL of Amplite Luciferase reporter gene assay reagent (AAT Bioquest, Inc. Sunnyvale, CA) was added to each well of the assay plates using FRD and incubated at room temperature for 30min. The luminescence signal was measured using a ViewLux plate reader (Perkin Elmer, Shelton, CT).
Potency means the concentration at half of the fitted maximal effect.

Compound | Potency
Clc1ccc(COC(Cn2ccnc2)c2ccc(Cl)cc2Cl)cc1 (stereo not given) | 11.4 µM (active)
O=C(CCl)C(Cl)Cl | 2.76 µM (active)
S=C(SSC(=S)N1CCCCC1)N1CCCCC1 | 5.96 µM (active)
CCCN(CC)CC1COC2(CCC(C(C)(C)C)CC2)O1 (stereo not given) | inactive
[Cd+2].[Cl-].[Cl-] | 245 nM (active) and 486 nM (active)
CCSC(C)CC1CC(=O)C(/C(CC)=N/OC/C=C/Cl)=C(O)C1 (stereo not given) | inactive
O=C1NCN(c2ccccc2)C12CCN(CC1COc3ccccc3O1)CC2 (stereo not given) | inactive
Clc1ccc(C(Cl)(Cl)Cl)c(Cl)c1 | inactive
NC(=O)c1ccc(N)nc1 | inactive
ClC1=C(Cl)[C@]2(Cl)[C@H]3[C@H]([C@H]4C=C[C@H]3C4)[C@@]1(Cl)C2(Cl)Cl | inactive
C=CC(=O)OCC(COC(=O)C=C)(COC(=O)C=C)COC(=O)C=C | 6.86 µM (active)
CC1(c2ccc(Oc3ccccc3)cc2)OC(=O)N(Nc2ccccc2)C1=O (stereo not given) | 6.15 µM (active)
CC(C)(O)c1cnn2c(-c3ccc(F)c(-c4c(F)cccc4C#N)c3)cnc2n1 | 4.33 µM (active)
N#CCCO | inactive
CC(C)CC(C)(c1ccc(O)cc1)c1ccc(O)cc1 | 27.4 µM (active)
BrC(Br)C(Br)(Br)Br | 61.5 µM (active)
CC(=O)/C=C/c1ccc2c(c1)OCO2 | 17.3 µM (active)
C1CCC2CCCCC2C1 (stereo not given) | inactive
CC(C)CCCCCOC(=O)c1ccccc1C(=O)OCCCCCC(C)C | 17 µM (active)
c1ccc2c(c1)OCC(C1=NCCN1)O2 (stereo not given) | 0.376 µM (active)

Compound | Potency
Cc1ccc(C(=O)Cl)cc1 | inactive
CC(=O)C(Cl)(Cl)Cl | 5.9 µM (active)
ClC(Cl)=C(Cl)Cl | inactive
Nc1ccc(Cc2ccc(N)c(Cl)c2)cc1Cl | 21 µM (active)
COC12CC[C@@]3(C[C@@H]1C(C)(O)C(C)(C)C)[C@H]1Cc4ccc(O)c5c4[C@@]3(CCN1CC1CC1)[C@H]2O5 (stereo not given in full) | 4.82 µM (active)
SCc1ccco1 | 61.1 µM (active)
CCN | inactive
OC(Cc1ccccc1Cl)(Cn1cncn1)C1(Cl)CC1 (stereo not given) | 12.2 µM (active)
COc1ccc(OC)c(CC(C)N)c1 (stereo not given) | inactive
Cc1cc(C)c(C2=C(OC(=O)CC(C)(C)C)C3(CCCC3)OC2=O)c(C)c1 | inactive
COc1cccc2c1C(=O)c1c(O)c3c(c(O)c1C2=O)C[C@@](O)(C(=O)CO)CC3OC1CC(N2CCOC(OC)C2)C(O)C(C)O1 (stereo not given in full) | 0.0067 µM (active)
N#Cc1ccccc1N | inactive
ClC1=C(Cl)[C@]2(Cl)[C@@H]3[C@@H]4C[C@@H]([C@H]5O[C@@H]45)[C@@H]3[C@@]1(Cl)C2(Cl)Cl | 21.7 µM (active)
C[C@@H]1CC[C@@]2(OC1)O[C@H]1[C@@H](O)[C@H]3[C@@H]4CC[C@H]5C[C@@H](O[C@@H]6O[C@H](CO)[C@H](O[C@@H]7O[C@H](CO)[C@@H](O)[C@H](O[C@@H]8OC[C@@H](O)[C@H](O)[C@H]8O)[C@H]7O[C@@H]7O[C@H](CO)[C@@H](O)[C@H](O[C@@H]8O[C@H](CO)[C@@H](O)[C@H](O)[C@H]8O)[C@H]7O)[C@H](O)[C@H]6O)[C@H](O)C[C@]5(C)[C@H]4CC[C@]3(C)[C@H]1[C@@H]2C | 1.15 µM (active)
Clc1ccc(-c2ccccc2)cc1 | inactive
O=C1C=CC(=O)c2ccccc21 | 4.33 µM (active)
CNC(C)Cc1ccc2c(c1)OCO2 (stereo not given) | 18.9 µM (active)
C[C@H]1CC[C@@H]2[C@@H](C)[C@H]3[C@H](C[C@H]4[C@@H]5CC=C6CC(O[C@@H]7O[C@H](CO)[C@H](O)[C@H](O[C@@H]8O[C@H](CO)[C@@H](O)[C@H](O)[C@H]8O)[C@H]7O[C@H]7O[C@@H](C)[C@H](O)[C@@H](O)[C@H]7O)CC[C@]6(C)[C@H]5CC[C@]34C)N2C1 (stereo not given in full) | inactive
COc1ccc(OC)c(C=O)c1 | inactive
[CH3][Hg][Cl] | 34.3 µM (active)
